Screening data as filed in PubChem.
Shown are actives, neighbours in structure and some others; about 18% of the full set was active somewhere.
Six1-Eya2 blk: Six1/Eya2 interaction inhibition | Q15475+O00167 | AlphaScreen GST-Six1/His-Eya2 binding, biochemical; active compounds read low | activity change, % (test concentration not listed) | 360,000 compounds, 0.56% hits | AID 651725; in the data active = activity change below about -65%; inconclusive = mostly about -30% to -63%
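AlphaScreen luminescence read after one hour at 37 °C in darkness. Pin-transferred compounds met GST-Six1 and His-Eya2 protein (5X stock 250 nM/500 nM) plus glutathione donor and Ni-chelate acceptor beads (5X, 50 ug/mL).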
CtBP-E1A inh: inhibitors of CtBP/E1A interaction; activity change, % (test concentration not listed); AID 651724; AlphaScreen GST-E1A/His-CtBP binding, 1536-well; active compounds read low; 340,000 compounds, 0.49% hits; in the data active = activity change below about -65%; inconclusive = mostly about -30% to -63%
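In 5 uL wells, 23 nL compound meets equimolar GST-E1A and His-CtBP (5X stock 125 nM each) for 2 h, 37 °C. Beads (5X, 50 ug/mL) then 1 h, 37 °C, dark.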
TDP1 cell noCPT: qHTS for Inhibitors of human tyrosyl-DNA phosphodiesterase 1 (TDP1): qHTS in cells in absence of CPT; DT40 Tdp1-/- hTDP1 cells, no CPT, ATP luminescence, 48 h; Potency, µM (top dose mostly 46.2 µM), for the others: at the highest dose activity change, negative = growth inhibition, most hits filed as inhibitors; 420,000 compounds, 15% hits; AID 686978, 2013; note: potency is the fitted concentration of half-maximal effect; nearly all actives have a fitted effect of over 55% in size
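Readout: luminescence from CellTiter-Glo after 30 min in the dark at RT. Cells: DT40 Tdp1-/- with stable hTDP1, 400/well. Exposure: compounds alone, ≥48 hr, 37 °C.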
IL1B secr inh: blocks inflammasome-driven IL-1 beta release | THP-1 LPS/ATP IL-1B secretion, AlphaLISA, 16 h; active compounds read low | activity change, % at 57.5 µM | 360,000 compounds, 4.7% hits | AID 743279; in the data active = activity change below about -50%; inconclusive = mostly about -30% to -49%
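Secreted IL-1B measured by AlphaLISA bead assay after 16 h compound exposure of THP-1 cells; compounds (final up to 57.5 uM) added 1 h before LPS (250 ng/mL) and ATP (1.25 mM) stimulation; lower signal means less secretion.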
TDP1 cell CPT: growth inhibition of DT40 Tdp1-/-;hTDP1 cells with camptothecin (screen for TDP1 inhibitors). Potency, µM (highest dose often 46.2 µM), without a hit: at the highest dose activity change, negative = growth inhibition, usual class: inhibitors. AID 686979. chicken DT40 Tdp1-/-;hTDP1 cells + 20 nM CPT, ATP luminescence, 48 h. 420,000 compounds, 12% hits; note: potency is the fitted concentration of half-maximal effect; nearly all actives have a fitted effect of over 55% in size
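Chicken DT40 Tdp1-/- cells stably complemented with human TDP1 were seeded at 400 cells/well in medium containing 20 nM camptothecin, exposed to pin-transferred compounds, and grown at 37 °C for at least 48 hr. Viability was read as ATP luminescence.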
TDP1 inh: blocks human tyrosyl-DNA phosphodiesterase 1; Q9NUW8; recombinant TDP1, AlphaScreen DNA substrate cleavage; Potency, µM (highest dose often 130 µM), for the others: top-dose activity change, negative = inhibition, most hits filed as inhibitors; 350,000 compounds, 0.28% hits; AID 485290; note: potency is the fitted concentration of half-maximal effect; nearly all actives have a fitted effect of over 40% in size
Target sequence (Q9NUW8 whole entry, looked up): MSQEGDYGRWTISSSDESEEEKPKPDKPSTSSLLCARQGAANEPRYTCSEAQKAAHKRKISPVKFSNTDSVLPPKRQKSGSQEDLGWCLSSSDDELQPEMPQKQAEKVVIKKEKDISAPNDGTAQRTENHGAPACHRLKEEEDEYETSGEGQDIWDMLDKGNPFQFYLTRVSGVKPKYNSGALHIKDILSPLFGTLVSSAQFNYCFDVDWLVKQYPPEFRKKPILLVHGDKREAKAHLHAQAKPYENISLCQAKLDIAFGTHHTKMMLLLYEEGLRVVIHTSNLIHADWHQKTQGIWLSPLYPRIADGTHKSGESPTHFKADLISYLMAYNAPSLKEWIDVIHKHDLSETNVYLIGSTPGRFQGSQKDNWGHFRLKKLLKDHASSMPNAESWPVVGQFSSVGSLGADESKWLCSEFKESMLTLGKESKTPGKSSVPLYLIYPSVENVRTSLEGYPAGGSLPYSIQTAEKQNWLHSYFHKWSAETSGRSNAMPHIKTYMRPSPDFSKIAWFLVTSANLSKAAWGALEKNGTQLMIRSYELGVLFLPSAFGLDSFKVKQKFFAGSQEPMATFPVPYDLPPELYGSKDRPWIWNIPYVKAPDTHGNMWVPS
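Tdp1 1 nM final; 15 min RT w/ cpd; substrate 15 nM, 5 min; beads 10 ug/ml, 10 min; AlphaScreen read. Neg ctrl: no enzyme.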
The depositor's hits bear a star; [ ] = remark or other dose. Unless noted, calls come from the whole dose curve; as a rule, active = well fitted curve in the direction sought with a large enough effect; inconclusive = small, poorly fitted or top-dose-only effect, or another doubt; inactive = no such curve, though single readings can be large; an effect the other way counts as inactive or inconclusive. % is set by controls: 0 for no effect and ±100 for the full control effect.

How did Nc1ccc(/C=C/c2ccnc3ccccc23)cc1 do in these assays?
TDP1 cell noCPT: 11µM*; TDP1 cell CPT: 10µM*

What do the screens show for `COc1c(N2CCN(C(=S)Nc3ccccc3)C(C)C2)c(F)cc2c(=O)c(C(=O)O)cn(C3CC3)c12` (stereo unspecified)?
TDP1 inh: 0%

Results for Cc1ccc(Oc2ncccc2NC(=O)CCCC(=O)O)c2c1CCC2 ?
Six1-Eya2 blk: 5; CtBP-E1A inh: 7; TDP1 cell noCPT: -20%; IL1B secr inh: 12; TDP1 cell CPT: 19%; TDP1 inh: 1%

How did COc1cccc2c(=O)c(SC(F)(F)C(F)C(F)(F)F)c(C)[nH]c12 (stereo unspecified) do in these assays?
Six1-Eya2 blk: -2; CtBP-E1A inh: -8; TDP1 cell noCPT: 18µM*; IL1B secr inh: 14; TDP1 cell CPT: inconclusive; TDP1 inh: 2%

How did COc1cc(-c2nnc(-c3cccs3)o2)cc(OC)c1OC do in these assays?
Six1-Eya2 blk: 4; CtBP-E1A inh: -2; TDP1 cell noCPT: inconclusive; IL1B secr inh: -27; TDP1 cell CPT: inconclusive; TDP1 inh: 6%

Results for COc1ccc(C(=O)Nc2ccc(-n3nncc3-c3ccc(OC)c(OC)c3)cc2)cc1 ?
TDP1 cell noCPT: 21µM*; TDP1 cell CPT: 21µM*; TDP1 inh: 8%

How did COCCNC(=S)N/N=C(\C)CCc1ccc2c(c1)OCO2 do in these assays?
Six1-Eya2 blk: -9; CtBP-E1A inh: 5; TDP1 cell noCPT: -26%; IL1B secr inh: 24; TDP1 cell CPT: -30%; TDP1 inh: 6%

What do the screens show for `CN(CC(=O)Nc1c(F)cccc1F)Cc1cccs1`?
Six1-Eya2 blk: 4; CtBP-E1A inh: 5; TDP1 cell noCPT: 2%; IL1B secr inh: -13; TDP1 cell CPT: 9%; TDP1 inh: 5%

How did O=C(Nc1cccc(C(F)(F)F)c1)C1CCCN1S(=O)(=O)c1cccc2cccnc12 (stereo unspecified) do in these assays?
Six1-Eya2 blk: -1; CtBP-E1A inh: -5; TDP1 cell noCPT: 16µM*; IL1B secr inh: -7; TDP1 cell CPT: 23µM*; TDP1 inh: 2%

What do the screens show for `COc1ccc(-n2c(Cc3cccn3C)nnc2SCC(=O)Nc2cccc(F)c2)cc1`?
Six1-Eya2 blk: -11; CtBP-E1A inh: -19; TDP1 cell noCPT: 26µM*; IL1B secr inh: inconclusive; TDP1 cell CPT: 23µM*; TDP1 inh: 3%

How did Cc1ccc(/C=N/NC(=O)c2nnn(-c3nonc3N)c2C(C)C)o1 do in these assays?
Six1-Eya2 blk: 0; TDP1 cell noCPT: inconclusive; IL1B secr inh: -6; TDP1 cell CPT: -5%; TDP1 inh: 3%

Results for O=C(Nc1ccccc1N1CCN(C(=O)c2ccc(Cl)cc2)CC1)c1ccc([N+](=O)[O-])o1 ?
Six1-Eya2 blk: -27; CtBP-E1A inh: -27; TDP1 cell noCPT: inconclusive; IL1B secr inh: -76*; TDP1 cell CPT: 21µM*; TDP1 inh: 7%

Results for CCc1cc(C(=O)N2CCc3c([nH]c4ccccc34)C2c2ccc(OC)cc2F)no1 (stereo unspecified) ?
Six1-Eya2 blk: -6; TDP1 cell noCPT: 23µM*; IL1B secr inh: inconclusive; TDP1 cell CPT: inconclusive; TDP1 inh: -3%

What do the screens show for `CC(C)(C)c1cc(NC(=O)CSc2nnc(N)s2)n(-c2ccccc2)n1`?
Six1-Eya2 blk: 10; CtBP-E1A inh: -1; TDP1 cell noCPT: -28%; IL1B secr inh: 12; TDP1 cell CPT: -5%; TDP1 inh: 0%

How did COc1ccc(NC(=O)c2cc(=O)c3ccccc3o2)cc1Cl do in these assays?
Six1-Eya2 blk: -7; CtBP-E1A inh: 8; TDP1 cell noCPT: -13%; IL1B secr inh: 9; TDP1 cell CPT: -3%
